# Compound activity as filed in PubChem.
# A selection: hits, their analogues and other compounds. The true share with any hit is near 3.7%.
# HTT cytoprotect: Huntington cell model cytoprotection by ATP luminescence | Potency, µM (top dose mostly 56.4 µM), for inactives: cytoprotection (ATP increase), usual class: activators | PC12 HTT-Q103 induced, cytoprotection, ATP luminescence, 40 h | actives 0.14% (n = 230,000) | AID 1471; note: % of control where 0% means no effect; nearly all actives have a fitted effect of over 45% in size
#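 Compounds added alongside 100 nM tebufenozide, which induces toxic Q103 huntingtin exon 1-GFP in stable PC12 cells; surviving cells quantified by luminescent ATP measurement. Medium: phenol red-free DMEM, 5% equine and 5% calf serum.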
# Tau fibril FP: inhibitors of human tau fibril formation; P10636; K18 P301L tau heparin fibrillization, Alexa594 FP, 6 h; Potency, µM (doses to about 57.7 µM), without a hit: at the highest dose activity, negative = inhibition, most hits filed as inhibitors; actives 0.39% (n = 280,000); AID 1468; note: % is set by controls: 0 for no effect and ±100 for the full control effect; nearly all actives have a fitted effect of over 55% in size
# Target sequence (P10636 561-689 P618L limits assumed): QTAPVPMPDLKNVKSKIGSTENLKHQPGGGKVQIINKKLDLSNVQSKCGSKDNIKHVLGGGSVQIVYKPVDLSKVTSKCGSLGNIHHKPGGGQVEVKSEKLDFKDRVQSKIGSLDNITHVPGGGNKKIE
#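 Compound effects on tau fibrillization are measured by Alexa 594 fluorescence polarization (ex 555, em 632 nm). K18 P301L tau is used at 15 uM with 0.24 uM labeled tracer, and 20 uM heparin induces aggregation over 6 hr at 37 C.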
# Tau ThT inhib: tau fibrillization inhibition (ThT binding); actives 2.1% (n = 270,000); recombinant tau K18 P301L, heparin-induced fibrillization, ThT fluorescence; P10636; Potency, µM (doses to about 57.4 µM), inactives show at the top dose activity, negative = inhibition, actives largely listed as inhibitors; note: % is set by controls: 0 for no effect and ±100 for the full control effect; nearly all actives have a fitted effect of over 55% in size
#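 Aggregation was driven by heparin (20 uM final) acting on recombinant tau […] bearing P301L in 100 mM sodium acetate pH 7; fibrils were detected with Thioflavin T.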
# Tau fluor cs: counter-screen for tau fibril formation inhibitors; actives 0.93% (n = 280,000); tau K18 P301L (four-repeat tau fragment) Alexa594 fluorescence, heparin fibrillization; Potency, µM (titrated, usually from 57.7 µM), for the others: at the highest dose activity change, negative = decrease; AID 1463; note: % is set by controls: 0 for no effect and ±100 for the full control effect; nearly all actives have a fitted effect of over 55% in size
#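 Human K18 P301L tau (15 uM unlabeled plus 0.24 uM Alexa 594-labeled, final) in 100 mM sodium acetate pH 7 was mixed with compound and 20 uM heparin and incubated 6 hr at 37 C.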
# HttQ103 aggreg: reduces HttQ103-GFP aggregates in PC12 cells | PC12 HttQ103-GFP aggregates, Acumen cytometry, 40 h | Potency, µM (highest dose often 46.1 µM), for inactives: top-dose activity change, negative = inhibition, actives largely listed as inhibitors | actives 1.1% (n = 220,000) | AID 1688; note: % is set by controls: 0 for no effect and ±100 for the full control effect; nearly all actives have a fitted effect of over 60% in size
#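 Aggregate formation scored by laser-scanning cytometer (488 excitation, 500–530 emission) in lysed PC12 cells expressing Q103-GFP after 100 nM tebufenozide induction; library tested in dose series, with ATPLite reagent added in the multiplex.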
# * hit, by the source's call; ? = inconclusive; / = no result shown; [ ] = remark or other dose. Calls come from the whole dose curve; as a rule, active = well fitted curve in the direction sought with a large enough effect; inconclusive = small, poorly fitted or top-dose-only effect, or another doubt; inactive = no such curve, though single readings can be large; an effect the other way counts as inactive or inconclusive. Potency is the fitted concentration of half-maximal effect.
SMILES,HTT cytoprotect,Tau fibril FP,Tau ThT inhib,Tau fluor cs,HttQ103 aggreg
CCOC(=O)C1=C(C)N=c2s/c(=C\c3ccncc3)c(=O)n2C1c1ccc2c(c1)OCO2 (stereo not given),14%[0.074 µM],?,25µM*,?,1%
CCN(c1ccccc1)S(=O)(=O)c1nnc(NC(=O)COc2ccc(OC)cc2)s1,/,-1%,?,-9%,/
COc1ccc(NC(=O)Cn2c(=O)n(-c3ccccc3)c(=O)c3c4c(sc32)CCCC4)cc1,/,-18%,?,-5%,/
O=C(CSc1nc2ccccc2n1CCc1ccccc1)N1CCOCC1,-7%[10 µM],6%,-8%,-4%,5%
Cc1ccc(C(=O)NC(=S)/C=C2\N(C)c3ccccc3C2(C)C)cc1,12%[10 µM],3%,10µM*,-16%,-26%
CSC1=NSC2=NC(=O)/C(=C\c3coc4ccccc4c3=O)C(=N)N12,3%[10 µM],?,14µM*,?,16%
CCOC(=O)c1cc(-c2ccc(OC)cc2)n(CCC(=O)Nc2ccccc2OC)c1C,/,15%,-4%,-23%,/
Cc1cc(/C=N/NC(=O)c2cccc([N+](=O)[O-])c2)c(C)n1-c1ccccc1,23%[10 µM],?,?,?,-6%
CCN(CC)S(=O)(=O)c1ccc(C(=O)NCCSc2c[nH]c3ccccc23)cc1,/,16%,?,?,-10%
Oc1ccc2ccccc2c1C=NC1CCCCC1,?,?,25µM*,?,-8%
CCCC1=C/C(=C/c2ccc(-c3ccccc3OC)o2)C(=O)O1,/,-12%,13µM*,?,?
O=S(=O)(Nc1nc2ccccc2nc1-[n+]1cccc(N=C([O-])c2ccc(Cl)cc2)c1)c1ccccc1,9%[10 µM],-6%,16µM*,?,29%[9.22 µM]
COc1cccc([C@@H]2Oc3ccc(OC)cc3C(=O)[C@H]2OC(=O)N[C@H]2CCCc3ccccc32)c1,-41%,-17%,-13%,-25%,/
COc1ccccc1-c1ccc(/C=C2/C=C(CC(C)C)OC2=O)o1,/,3%,8.9µM*,-27%,?
CCc1ccc(/C=c2\s/c(=C\C(=O)C(C)(C)C)[nH]c2=O)cc1,-19%,-13%,?,?,14µM*
Cc1nc(C/C(=N\Nc2ccccc2)c2ccc(O)cc2O)cs1,-22%,-5%,?,25µM*[quencher],2%
COc1cccc(-n2cn[nH]c2=S)c1,-14%,-3%,-9%,-9%,10%
Clc1ccccc1-c1ccc2ncnc(NCCN3CCOCC3)c2c1,-11%,/,/,/,/
O=C(NCCNc1ccc([N+](=O)[O-])cc1)c1ccc(Cl)cc1,-25%,-1%,8.9µM*,-29%,-7%
C[C@@H]1CCN(C(=O)[C@H](CCCNC(=N)N)NS(=O)(=O)c2cccc3c2NC[C@H](C)C3)[C@@H](C(=O)O)C1,-44%,/,/,/,22%
Cc1ccc(/C(N)=N/OC(=O)CCc2ccccc2)cc1,-7%,?,32µM*,?,1%
Fc1cc(NC(=S)NCc2ccc(CNC(=S)Nc3ccc(Cl)c(F)c3)cc2)ccc1Cl,-4%[10 µM],4µM*,17%,-24%,-25%[9.22 µM]
CC(C)(C)C1CCc2c(sc(NC(=O)c3cc4ccccc4c(=O)o3)c2C(N)=O)C1 (stereo not given),/,?,?,8%,/
COc1ccc(N2C(=O)CC(Nc3ccc(N4CCOCC4)cc3)C2=O)c(OC)c1 (stereo not given),-17%,0%,?,-21%,3%
NC(N)=N/N=C(\c1ccc(Cl)cc1)C1CC1,14%[10 µM],/,/,/,/
Cc1cccc(N=C2NC(=O)/C(=C/C=C/c3ccco3)S2)c1C,6%[10 µM],?,16µM*,?,-20%
COc1cc(C=C2C(=O)c3ccccc3C2=O)ccc1O,-2%[10 µM],-5%,?,-18%,-15%[9.22 µM]
Cn1c(Sc2ccc(Cl)cc2)c(C=O)c2ccccc21,-21%[10 µM],-13%,?,-20%,7.9µM*
CCCn1c(=O)c2sccc2n2c(CCCC(=O)N3CCN(c4ccccc4OC)CC3)nnc12,/,3%,-1%,-8%,/
CCn1c(O)c(N=Nc2ccc3ccccc3n2)c2ccccc21,7%[10 µM],2%,4µM*,-18%,16%[9.22 µM]
